The source of these data is PubChem BioAssay (Tox21).

Each structure is given as a SMILES string. A number with no mark means an inactive call. Inconclusive results are not listed. Calls of active or inactive are those of the source. Unless noted, the call rests on the fitted dose curve; in most records, active means well fitted curve in the direction sought with a large enough effect in the repeat runs; inconclusive means weak or mixed curves; inactive means no such curve, though single readings can be large; an effect the other way counts as inactive or inconclusive.

Assay [1] has as its target Progesterone receptor (Homo sapiens) (UniProt P06401). In words: qHTS assay to identify small molecule agonists of the progesterone receptor (PR) signaling pathway (AID 1346784; calls by dose curve; further: nearly all actives have a fitted effect of over 30% in size). The procedure, abridged: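 Reporter assay, GripTite PR-UAS-bla HEK 293T cells: 16 hr exposure to DMSO-dissolved compounds at 37C, 5% CO2, in steroid-depleted (2% charcoal-stripped FBS) medium; beta-lactamase measured by FRET fluorescence.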
For orientation: Quantitative high-throughput screening tests each substance at several concentrations.

Assay [2] has the same target. In words: qHTS assay to identify small molecule antagonists of the progesterone receptor (PR) signaling pathway (AID 1346795; active means well fitted inhibition curve with a large enough effect in the signal ratio in the repeat runs, not every such curve was filed as active; the % refers to the signal ratio). In outline: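 Stimulus R5020 at 1 nM final; cells HEK293T PR-UAS-bla; medium with 2% charcoal-stripped FBS; compound exposure 16 hr at 37C, 5% CO2; detection by FRET beta-lactamase substrate, 2 hr, room temperature.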
Assay [3] can be described thus: qHTS assay to identify small molecule antagonists of the progesterone receptor (PR) signaling pathway - cell viability counter screen (AID 1346798). Further: series mostly up to about 92 µM; nearly all actives have a fitted effect of over 50% in size. In outline: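 In the same plates used for the beta-lactamase readout, cell viability of compound- and R5020-treated PR-UAS-bla HEK293T cells (16 hr, 37C) was assessed by CellTiter-Glo luminescence.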
A short description of assay [4]: qHTS assay to identify small molecule antagonists of the TGF-beta/Smad signaling pathway - cell viability counter screen (AID 1346824). Further: nearly all actives have a fitted effect of over 50% in size. The procedure, abridged: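 SBE-bla HEK 293T cells were plated overnight at 37 C, then given compounds in DMSO plus TGF-beta1 (added as 0.25 ng/mL solution) for 5 hr. After the bla read, CellTiter-Glo was added to the same wells and luminescence read after 30 min at room temperature.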

Assay [5] in a line: qHTS assay to identify small molecule agonists of the TGF-beta/Smad signaling pathway - cell viability counter screen (AID 1346829). Further: top concentration of the series differs between compounds; nearly all actives have a fitted effect of over 45% in size. In outline:
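Here the cytotoxicity of library compounds is measured in SBE-bla HEK 293T cells treated for 5 hr, using CellTiter-Glo added to wells already read for the beta-lactamase reporter.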

The nature of assay [6]: qHTS assay to identify small molecule agonists of the TGF-beta/Smad signaling pathway (AID 1346859; active means well fitted activation curve with a large enough effect in the signal ratio in the repeat runs, not every such curve was filed as active; the % refers to the signal ratio; further: series mostly up to about 77 µM). The procedure, abridged:
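Screening used HEK 293T SBE-bla cells at 4,000/well. Test agents: 5 hr, 37 C. Detection: FRET substrate, 2 hr RT, then excitation 405 nm with emissions at 460 and 530 nm.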

Assay [7] addresses Thyrotropin-releasing hormone receptor (Homo sapiens) (UniProt P34981). In words: qHTS assay to identify small molecule antagonists of the thyrotropin-releasing hormone receptor (TRHR) signaling pathway (AID 1346877; active means well fitted inhibition curve with a large enough effect in the repeat runs, not every such curve was filed as active; further: series mostly up to about 51 µM). The procedure, abridged: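 Intracellular calcium fluorescence, read kinetically every second over 3 min, reports TRH-evoked signalling in HEK293 cells carrying TRHR. Test compounds were added 5 min ahead of a 1 nM TRH challenge.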

The target is the same in assay [8]. In words: qHTS assay to identify small molecule agonists of the thyrotropin-releasing hormone receptor (TRHR) signaling pathway (AID 1346891; calls by dose curve; further: series mostly up to about 58 µM). In outline:
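Readout was intracellular calcium fluorescence in TRHR-Hek293 cells. Cells were incubated 18 h, dye-loaded 2 h at 37 °C, and treated with compound in agonist mode.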

The nature of assay [9]: Caspase-3/7 induction in HepG2 cells by small molecules, qHTS assay (AID 1346978). Further: nearly all actives have a fitted effect of over 15% in size. In outline:
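Wild-type HepG2 cells (2,000/well) were settled 5 h at 37 C, 5% CO2, then exposed to compounds in DMSO for 17 h. Caspase-3/7 activity was read by luminescence 30 min after adding Caspase-Glo 3/7 reagent at room temperature.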

The nature of assay [10]: Caspase-3/7 induction in CHO-K1 cells by small molecules, qHTS cell viability counter screen (AID 1346979). Further: nearly all actives have a fitted effect of over 35% in size. In outline:
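Following a 5hr settling period, CHO-K1 cells at 1,500 per well received DMSO-dissolved compounds. Cell viability was quantified 16hr later by CellTiter-Fluor fluorescence, measured after 1hr with reagent at 37C.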

Assay [11] in a line: Caspase-3/7 induction in CHO-K1 cells by small molecules, qHTS assay (AID 1346980). Further: nearly all actives have a fitted effect of over 15% in size. In outline:
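Wild-type cells were seeded at 1,500 per well and settled 5 hr at 37 C, 5% CO2, then exposed to DMSO-dissolved compounds for 17 hr. Caspase-Glo 3/7 reagent was added, and luminescence was read after 30min at room temperature.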

A short description of assay [12]: Caspase-3/7 induction in HepG2 cells by small molecules, qHTS cell viability counter screen (AID 1346981). Further: series mostly up to about 92 µM; nearly all actives have a fitted effect of over 30% in size. In outline:
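HepG2, WT, 2,000 cells/well; 5 hr pre-incubation 37 C/5% CO2; compound pin-transferred from DMSO; 16 hr exposure; CellTiter-Fluor, 1 hr; fluorescence read.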

For assay [13], the target named is Nuclear receptor subfamily 1 group I member 2 (Homo sapiens) (UniProt O75469). The experiment in a line: Human pregnane X receptor (PXR) small molecule agonists, qHTS assay (AID 1346982). Further: nearly all actives have a fitted effect of over 35% in size. The procedure, abridged:
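Luciferase signal from ONE-Glo (30 min, room temperature) measured activation of hPXR-driven CYP3A4 reporter expression in PXR-Luc HepG2 cells treated with compounds for 24 hr at 37 C.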

Assay [14] has as its target Nuclear receptor subfamily 1 group I member 2 (Rattus norvegicus) (UniProt Q9R1A7). In words: Rat pregnane X receptor (rPXR) activation by small molecules, qHTS assay (AID 1346983). Further: nearly all actives have a fitted effect of over 20% in size. The conditions noted are these: rPXR luciferase reporter cells, One-Glo luminescence, 24 h; active compounds read high. The procedure, abridged:
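Cell-based rPXR luciferase reporter assay, 2,000 cells per well, rested 5hr at 37 C before compound addition in DMSO, then 24 hr at 37 C. One-Glo reagent was added and luminescence read after 30 min at room temperature.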

Assay [15] deals with Nuclear receptor subfamily 1 group I member 2 (Homo sapiens) (UniProt O75469). The experiment in a line: CYP3A4 induction through human pregnane X receptor (PXR) by small molecules, qHTS assay (AID 1346984). Further: nearly all actives have a fitted effect of over 40% in size. In outline: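 Luminescence readout: luciferase signal after One-Glo (30 min, room temperature), following 3 h at 37C with 3uM final Luciferin-IPA P450 substrate. Cells were DPX-2 (HepG2, PXR/CYP3A4-luc co-transfected) dosed for 24 h.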

Assay [16] has the same target. In words: Human pregnane X receptor (PXR) activation by small molecules, qHTS assay (AID 1346985). Further: nearly all actives have a fitted effect of over 40% in size. The procedure, abridged: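 DPX-2 cells (HepG2 co-transfected with a PXR response element and a CYP3A4-promoter luciferase construct) were seeded at 2,000 per well, rested 5 hr at 37C, then exposed to DMSO-dissolved compounds for 24 hr. Activation was read as luciferase luminescence.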

Assay [17] has as its target Cytochrome P450 2D6 (Homo sapiens) (UniProt P10635). In words: Cytochrome P450 Family 2 Subfamily D Member 6 (CYP2D6) small molecule antagonists: luciferase reporter qHTS assay (AID 1671196). Further: series mostly up to about 120 µM; nearly all actives have a fitted effect of over 50% in size. In outline:
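Read-out is luminescence from luciferin formed by CYP2D6 turnover of a proluciferin substrate, recorded as relative luminescence units. Reactions ran 1 h at room temperature after NADPH regeneration solution was added.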

The target of assay [18] is Cytochrome P450 2C19 (Homo sapiens) (UniProt P33261). The experiment in a line: Cytochrome P450 Family 2 Subfamily C Member 19 (CYP2C19) small molecule antagonists: luciferase reporter qHTS assay (AID 1671197). Further: nearly all actives have a fitted effect of over 65% in size. Further: potency means the concentration at half of the fitted maximal effect. On activity change, negative = inhibition: series mostly up to about 120 µM. The procedure, abridged:
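Light output is proportional to CYP2C19 activity: proluciferin substrate is converted to luciferin, then detected by a luciferin detection reagent that also stops the 1 h, 37C NADPH-driven reaction. Ketoconazole serves as positive control.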
On the technique in general: Reporter assays use an easily measured gene product as a stand-in for the process of interest.

A short description of assay [19]: Human pregnane X receptor (PXR) small molecule agonists, qHTS cell viability counter screen (AID 1346977). Further: nearly all actives have a fitted effect of over 50% in size. The procedure, abridged: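 In each well, the PXR reporter HepG2 line was checked for viability: CellTiter-Fluor reagent added 23hr post-dosing, fluorescence read after 1hr incubation at 37C.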
On the % scale 0 is the no-effect control and ±100 the full control effect.

Nuclear receptor subfamily 1 group I member 2 (Homo sapiens), sequence (O75469 whole entry, looked up): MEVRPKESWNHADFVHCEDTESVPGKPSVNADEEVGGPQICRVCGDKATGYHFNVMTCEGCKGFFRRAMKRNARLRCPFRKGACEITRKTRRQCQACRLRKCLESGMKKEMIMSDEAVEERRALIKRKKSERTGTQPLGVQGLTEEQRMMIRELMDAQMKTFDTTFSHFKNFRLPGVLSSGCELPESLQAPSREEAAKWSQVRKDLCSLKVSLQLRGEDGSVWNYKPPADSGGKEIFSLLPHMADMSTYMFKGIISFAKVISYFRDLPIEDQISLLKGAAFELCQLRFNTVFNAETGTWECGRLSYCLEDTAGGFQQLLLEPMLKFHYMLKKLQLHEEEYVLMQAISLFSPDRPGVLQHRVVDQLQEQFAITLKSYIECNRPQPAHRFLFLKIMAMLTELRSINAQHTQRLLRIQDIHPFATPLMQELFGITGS
Thyrotropin-releasing hormone receptor (Homo sapiens), sequence (P34981 whole entry, looked up): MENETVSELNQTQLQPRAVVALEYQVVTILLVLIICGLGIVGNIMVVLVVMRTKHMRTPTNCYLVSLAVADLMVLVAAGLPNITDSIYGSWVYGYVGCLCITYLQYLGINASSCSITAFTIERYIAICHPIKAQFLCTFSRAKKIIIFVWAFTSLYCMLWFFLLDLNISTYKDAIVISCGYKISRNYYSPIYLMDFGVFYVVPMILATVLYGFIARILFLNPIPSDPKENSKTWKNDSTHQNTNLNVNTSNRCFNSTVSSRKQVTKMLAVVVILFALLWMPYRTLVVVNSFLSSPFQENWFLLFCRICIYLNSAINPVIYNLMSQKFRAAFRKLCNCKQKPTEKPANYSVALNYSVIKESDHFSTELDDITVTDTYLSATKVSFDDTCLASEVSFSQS
Progesterone receptor (Homo sapiens), sequence (P06401 whole entry, looked up): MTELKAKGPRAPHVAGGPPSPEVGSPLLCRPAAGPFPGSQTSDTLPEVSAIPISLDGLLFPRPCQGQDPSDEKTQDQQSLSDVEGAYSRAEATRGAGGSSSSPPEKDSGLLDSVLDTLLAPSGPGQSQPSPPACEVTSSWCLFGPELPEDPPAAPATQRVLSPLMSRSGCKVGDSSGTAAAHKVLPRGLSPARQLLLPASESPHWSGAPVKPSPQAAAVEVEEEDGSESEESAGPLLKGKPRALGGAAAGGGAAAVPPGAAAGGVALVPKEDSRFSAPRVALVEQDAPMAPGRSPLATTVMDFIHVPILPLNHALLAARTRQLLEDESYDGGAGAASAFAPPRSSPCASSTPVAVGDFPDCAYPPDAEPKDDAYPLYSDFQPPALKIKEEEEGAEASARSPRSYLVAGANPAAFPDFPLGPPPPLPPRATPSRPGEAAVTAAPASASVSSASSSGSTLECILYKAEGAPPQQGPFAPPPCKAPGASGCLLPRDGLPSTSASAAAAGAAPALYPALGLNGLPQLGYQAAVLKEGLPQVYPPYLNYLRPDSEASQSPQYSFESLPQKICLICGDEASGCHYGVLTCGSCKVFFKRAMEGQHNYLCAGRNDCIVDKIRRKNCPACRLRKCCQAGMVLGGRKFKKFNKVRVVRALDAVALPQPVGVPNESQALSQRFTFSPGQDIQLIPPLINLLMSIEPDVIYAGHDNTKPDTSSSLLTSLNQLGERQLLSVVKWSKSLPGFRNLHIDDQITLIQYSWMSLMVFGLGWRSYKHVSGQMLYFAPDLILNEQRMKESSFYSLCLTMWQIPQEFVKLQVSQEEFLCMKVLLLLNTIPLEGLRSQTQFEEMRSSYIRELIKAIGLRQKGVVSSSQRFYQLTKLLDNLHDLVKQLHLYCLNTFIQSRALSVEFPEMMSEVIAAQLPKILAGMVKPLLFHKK
Cytochrome P450 2C19 (Homo sapiens), sequence (P33261 whole entry, looked up): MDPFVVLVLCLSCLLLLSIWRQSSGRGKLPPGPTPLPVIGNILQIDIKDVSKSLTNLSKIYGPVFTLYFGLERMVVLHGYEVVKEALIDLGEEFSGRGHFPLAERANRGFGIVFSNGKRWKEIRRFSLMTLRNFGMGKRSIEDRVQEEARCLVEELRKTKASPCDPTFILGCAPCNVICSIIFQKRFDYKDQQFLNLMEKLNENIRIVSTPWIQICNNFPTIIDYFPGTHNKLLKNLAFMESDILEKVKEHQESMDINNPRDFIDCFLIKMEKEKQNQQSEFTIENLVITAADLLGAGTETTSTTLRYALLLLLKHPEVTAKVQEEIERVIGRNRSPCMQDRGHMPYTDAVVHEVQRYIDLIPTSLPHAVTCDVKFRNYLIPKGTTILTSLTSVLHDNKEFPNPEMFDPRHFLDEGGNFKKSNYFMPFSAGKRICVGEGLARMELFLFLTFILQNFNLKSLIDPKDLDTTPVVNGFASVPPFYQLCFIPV
Cytochrome P450 2D6 (Homo sapiens), sequence (P10635 whole entry, looked up): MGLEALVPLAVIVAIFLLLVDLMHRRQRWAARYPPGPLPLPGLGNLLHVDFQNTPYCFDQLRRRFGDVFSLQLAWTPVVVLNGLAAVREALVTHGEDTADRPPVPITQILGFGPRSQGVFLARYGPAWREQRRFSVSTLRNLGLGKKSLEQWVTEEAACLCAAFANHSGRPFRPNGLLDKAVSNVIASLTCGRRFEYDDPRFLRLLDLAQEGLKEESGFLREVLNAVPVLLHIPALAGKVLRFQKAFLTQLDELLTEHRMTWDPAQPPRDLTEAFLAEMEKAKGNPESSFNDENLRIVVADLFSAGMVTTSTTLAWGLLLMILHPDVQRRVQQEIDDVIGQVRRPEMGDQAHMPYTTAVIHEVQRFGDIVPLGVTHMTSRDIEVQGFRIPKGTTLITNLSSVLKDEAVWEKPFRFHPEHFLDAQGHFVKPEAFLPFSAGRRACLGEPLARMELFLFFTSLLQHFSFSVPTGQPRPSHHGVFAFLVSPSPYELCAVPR
Nuclear receptor subfamily 1 group I member 2 (Rattus norvegicus), sequence (Q9R1A7 whole entry, looked up): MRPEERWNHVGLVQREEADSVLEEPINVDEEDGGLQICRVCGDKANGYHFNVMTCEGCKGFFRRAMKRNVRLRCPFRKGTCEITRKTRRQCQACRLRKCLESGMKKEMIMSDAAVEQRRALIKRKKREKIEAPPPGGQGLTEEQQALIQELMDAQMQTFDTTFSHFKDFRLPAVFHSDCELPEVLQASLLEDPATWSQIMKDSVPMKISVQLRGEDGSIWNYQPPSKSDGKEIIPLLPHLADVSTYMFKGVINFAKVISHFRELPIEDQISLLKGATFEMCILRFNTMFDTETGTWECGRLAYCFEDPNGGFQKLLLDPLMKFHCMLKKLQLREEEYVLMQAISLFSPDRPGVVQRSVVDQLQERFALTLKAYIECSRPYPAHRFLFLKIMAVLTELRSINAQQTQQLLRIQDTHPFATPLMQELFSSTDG

`Cc1cc(O)cc2c1O[C@](C)(CCC[C@H](C)CCC[C@H](C)CCCC(C)C)CC2`: the Potency entry in assay [1], in assay [2], in assay [3], in [4], in [9] and in assay [10] was “inactive” throughout. The Potency result in [12], in [13], in [15], in [16], in assay [17] and in assay [18] was “inactive” throughout. In addition, the molecule was classed as inactive in assay [5], in assay [6], in assay [7], in [8] and in [11]. Also, the max activation in assay [14] was -2.13%.
Consider `C=CCOCC(CC)(CO)COCC=C`, for which the Potency result in [1], in [2], in [3], in [4], in [9] and in assay [10] was “inactive” in each case. The Potency entry in [12], in assay [13] and in assay [17] was “inactive” throughout. In addition, the result in [5], in assay [6], in [7], in assay [8] and in assay [11] was inactive. Besides, in [18], the Potency is 3.99 µM (active).
Turning to `CN(C(=O)c1c(O)c2ccccc2n(C)c1=O)c1ccccc1`, the Potency entry in assay [1], in assay [2], in [3], in assay [4], in assay [19] and in assay [9] was “inactive” in each case. Besides, the Potency entry in assay [10], in [12], in [17] and in assay [18] was “inactive” throughout. For the same molecule, the call in assay [5], in [6] and in assay [11] was inactive. In addition, the max activation in [14] was -3.59%.
For the molecule `c1ccc(CC2=NCCN2)cc1`, the Potency result in assay [1], in [2], in assay [3], in assay [4], in assay [9] and in assay [12] was “inactive” throughout. For the same molecule, the Potency entry in [13], in assay [15] and in assay [16] was “inactive” throughout. For the same molecule, the outcome in assay [5], in assay [6], in [7], in [8] and in [11] was inactive. In addition, the max activation in [14] was -1.57%.
In the case of `Brc1c(NC2=NCCN2)ccc2nccnc12`, the Potency result in [1], in assay [2], in [3], in assay [4], in [9] and in assay [10] was “inactive” each time. Further, the call in assay [5], in assay [6] and in [11] was inactive.
Turning to `CCc1nccnc1CC`, the activation in assay [1] was 0.626% [at 19 µM]; in assay [6] it was 1.18% [at 15.8 µM]; in assay [8], 0.11% [at 11.8 µM]; in [13], -0.742% [at 19 µM]. Also, the Potency entry in assay [2], in assay [3], in assay [10] and in assay [18] was “inactive” each time. The viability change, negative = cytotoxic in assay [4] was 4.47% [at 15.8 µM]. The activity change, negative = cytotoxicity in assay [5] is 3.37% [at 15.8 µM]; in assay [19], -1.38% [at 19 µM]. The activity, negative = inhibition in assay [7] was 3.49% [at 10.5 µM]. For the same molecule, the caspase activation in assay [9] is 0.2% [at 19 µM]. In addition, in [11], the caspase-3/7 activation is -0.427% [at 19 µM]. Moreover, the activity change, negative = inhibition in assay [17] is -14% [at 23.6 µM].
Take `c1ccc([C@H]2CN3CCSC3=N2)cc1`: the Potency result in assay [1], in assay [2], in [3], in assay [4], in assay [19] and in [9] was “inactive” throughout. Moreover, the Potency result in assay [12], in [13], in assay [15], in assay [16] and in [18] was “inactive” in each case. Besides, the result in [5], in assay [6] and in assay [8] was inactive. In addition, the max activation in assay [14] was -1.7%.
